What all share (test): log2 fold change, soluble protein after heating vs DMSO (PISA); higher = thermal stabilisation; K562 cells, 10 uM, 30 min; active = over 0.2 and 3.5 SD of the protein, either way, in both replicates (recomputed)
Compound in assay [1]: C1=CC=C(C=C1)[C@H](COC2=CC3=C(C=C2)NC(=O)N3)NC(=O)C4=CC=CN(C4=O)CC5=CC(=C(C=C5)F)F
An outline of the steps:
(§1)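 K562 cells (2×10^6 cells/mL) were treated with 10 μM compound for 30 min, and aliquots were heated for 3 min over 48°C-58°C. Pooled aliquots were extracted in PBS with 0.5% NP-40 at 4°C, and the supernatant after 21,000xg for 90 min was measured by TMTpro 16plex LC-MS/MS with channel sums equalised. Reported thermal stability, relative to control samples and from duplicates, is a log2 fold change.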

Compound in assay [2]: CC1=C(SC2=C1C(=N[C@H](C3=NN=C(N32)C)CC(=O)N)C4=CC=C(C=C4)Cl)C
An outline of the steps: as §1

Compound in assay [3]: CC1=C2C(=CC=C1)N=C(N(C2=O)C3=CC=CC=C3C)CN4C=NC5=C(N=CN=C54)N
A digest of the protocol:
as §1

Compound in assay [4]: Cc1sc2c(c1C)C(c1ccc(Cl)cc1)=N[C@@H](CC(=O)OC(C)(C)C)c1nnc(C)n1-2
An outline of the steps: as §1

Compound in assay [5]: c1ccc([C@@H]2C[C@H]2NC2CCNCC2)cc1
An outline of the steps:
as §1

This note sets out measurements from the supplement of paper PMC10849652.

The full data set covers some 7,900 targets. This sample favours those with a hit. About 0.6% of all pairs of compound and target were hits. Values without a mark were called inactive.

Sequence of UniProt Q96BI3 (Q96BI3 whole entry, looked up): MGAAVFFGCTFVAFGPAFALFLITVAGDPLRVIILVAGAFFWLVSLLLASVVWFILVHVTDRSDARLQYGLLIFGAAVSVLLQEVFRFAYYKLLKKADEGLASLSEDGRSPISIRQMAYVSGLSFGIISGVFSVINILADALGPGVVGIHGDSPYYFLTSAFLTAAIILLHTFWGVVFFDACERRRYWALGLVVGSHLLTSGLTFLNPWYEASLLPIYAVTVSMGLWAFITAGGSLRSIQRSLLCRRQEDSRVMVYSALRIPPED
Sequence of UniProt Q2TAA5 (Q2TAA5 whole entry, looked up): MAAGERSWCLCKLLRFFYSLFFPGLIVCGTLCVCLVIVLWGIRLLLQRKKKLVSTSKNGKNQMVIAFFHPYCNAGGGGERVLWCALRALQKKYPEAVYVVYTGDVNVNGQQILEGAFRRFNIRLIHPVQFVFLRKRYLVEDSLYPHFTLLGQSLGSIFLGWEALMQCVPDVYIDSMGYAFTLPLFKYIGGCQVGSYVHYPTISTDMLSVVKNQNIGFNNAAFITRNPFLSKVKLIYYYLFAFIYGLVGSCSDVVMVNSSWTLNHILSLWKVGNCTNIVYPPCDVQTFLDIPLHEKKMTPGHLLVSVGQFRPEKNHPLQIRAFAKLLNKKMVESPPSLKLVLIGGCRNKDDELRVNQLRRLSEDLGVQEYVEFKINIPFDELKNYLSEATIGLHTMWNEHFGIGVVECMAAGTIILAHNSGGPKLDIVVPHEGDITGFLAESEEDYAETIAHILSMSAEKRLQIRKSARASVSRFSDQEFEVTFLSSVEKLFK
Sequence of UniProt P11310 (P11310 whole entry, looked up): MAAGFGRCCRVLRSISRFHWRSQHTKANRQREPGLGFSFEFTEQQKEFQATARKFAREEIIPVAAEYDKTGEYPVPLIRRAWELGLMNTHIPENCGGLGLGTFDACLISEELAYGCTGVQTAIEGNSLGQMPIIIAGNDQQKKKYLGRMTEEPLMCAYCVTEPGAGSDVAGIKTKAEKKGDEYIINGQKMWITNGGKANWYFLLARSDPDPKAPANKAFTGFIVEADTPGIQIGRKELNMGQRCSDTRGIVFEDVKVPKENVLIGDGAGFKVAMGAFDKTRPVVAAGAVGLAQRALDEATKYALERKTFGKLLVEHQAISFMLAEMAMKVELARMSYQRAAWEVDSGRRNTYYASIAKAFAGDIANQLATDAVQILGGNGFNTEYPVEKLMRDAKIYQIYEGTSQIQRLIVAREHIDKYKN
Sequence of UniProt P49189 (P49189 whole entry, looked up): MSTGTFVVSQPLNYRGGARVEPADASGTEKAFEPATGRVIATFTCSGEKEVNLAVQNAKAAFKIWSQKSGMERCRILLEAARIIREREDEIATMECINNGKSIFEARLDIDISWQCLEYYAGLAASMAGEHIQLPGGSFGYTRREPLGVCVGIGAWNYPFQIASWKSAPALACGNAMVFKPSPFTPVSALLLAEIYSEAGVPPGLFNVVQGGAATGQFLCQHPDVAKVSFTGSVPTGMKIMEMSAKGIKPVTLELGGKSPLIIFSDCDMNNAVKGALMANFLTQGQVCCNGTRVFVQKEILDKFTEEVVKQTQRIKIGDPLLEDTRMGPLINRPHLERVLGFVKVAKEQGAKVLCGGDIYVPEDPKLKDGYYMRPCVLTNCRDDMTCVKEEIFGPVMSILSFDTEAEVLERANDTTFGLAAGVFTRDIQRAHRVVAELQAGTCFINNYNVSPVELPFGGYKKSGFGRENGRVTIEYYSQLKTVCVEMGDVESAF
Sequence of UniProt P02749 (P02749 whole entry, looked up): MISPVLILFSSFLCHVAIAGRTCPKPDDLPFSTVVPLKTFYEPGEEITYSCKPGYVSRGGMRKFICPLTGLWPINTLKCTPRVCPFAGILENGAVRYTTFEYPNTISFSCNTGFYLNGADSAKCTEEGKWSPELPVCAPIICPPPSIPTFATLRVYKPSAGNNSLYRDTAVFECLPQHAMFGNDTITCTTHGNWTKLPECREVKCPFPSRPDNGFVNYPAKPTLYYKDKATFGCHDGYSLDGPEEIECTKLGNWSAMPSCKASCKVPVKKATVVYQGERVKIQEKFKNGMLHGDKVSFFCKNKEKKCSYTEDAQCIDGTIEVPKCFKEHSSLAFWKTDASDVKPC
Sequence of UniProt O00170 (O00170 whole entry, looked up): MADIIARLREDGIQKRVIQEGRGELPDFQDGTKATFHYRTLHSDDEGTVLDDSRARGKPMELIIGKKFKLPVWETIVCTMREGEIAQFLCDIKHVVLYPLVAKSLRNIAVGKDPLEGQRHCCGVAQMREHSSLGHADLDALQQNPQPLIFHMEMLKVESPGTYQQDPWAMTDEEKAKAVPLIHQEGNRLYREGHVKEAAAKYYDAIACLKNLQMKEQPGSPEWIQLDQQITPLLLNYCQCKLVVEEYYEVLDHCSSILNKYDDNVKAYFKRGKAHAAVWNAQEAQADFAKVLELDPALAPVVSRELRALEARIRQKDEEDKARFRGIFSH
Sequence of UniProt Q93084 (Q93084 whole entry, looked up): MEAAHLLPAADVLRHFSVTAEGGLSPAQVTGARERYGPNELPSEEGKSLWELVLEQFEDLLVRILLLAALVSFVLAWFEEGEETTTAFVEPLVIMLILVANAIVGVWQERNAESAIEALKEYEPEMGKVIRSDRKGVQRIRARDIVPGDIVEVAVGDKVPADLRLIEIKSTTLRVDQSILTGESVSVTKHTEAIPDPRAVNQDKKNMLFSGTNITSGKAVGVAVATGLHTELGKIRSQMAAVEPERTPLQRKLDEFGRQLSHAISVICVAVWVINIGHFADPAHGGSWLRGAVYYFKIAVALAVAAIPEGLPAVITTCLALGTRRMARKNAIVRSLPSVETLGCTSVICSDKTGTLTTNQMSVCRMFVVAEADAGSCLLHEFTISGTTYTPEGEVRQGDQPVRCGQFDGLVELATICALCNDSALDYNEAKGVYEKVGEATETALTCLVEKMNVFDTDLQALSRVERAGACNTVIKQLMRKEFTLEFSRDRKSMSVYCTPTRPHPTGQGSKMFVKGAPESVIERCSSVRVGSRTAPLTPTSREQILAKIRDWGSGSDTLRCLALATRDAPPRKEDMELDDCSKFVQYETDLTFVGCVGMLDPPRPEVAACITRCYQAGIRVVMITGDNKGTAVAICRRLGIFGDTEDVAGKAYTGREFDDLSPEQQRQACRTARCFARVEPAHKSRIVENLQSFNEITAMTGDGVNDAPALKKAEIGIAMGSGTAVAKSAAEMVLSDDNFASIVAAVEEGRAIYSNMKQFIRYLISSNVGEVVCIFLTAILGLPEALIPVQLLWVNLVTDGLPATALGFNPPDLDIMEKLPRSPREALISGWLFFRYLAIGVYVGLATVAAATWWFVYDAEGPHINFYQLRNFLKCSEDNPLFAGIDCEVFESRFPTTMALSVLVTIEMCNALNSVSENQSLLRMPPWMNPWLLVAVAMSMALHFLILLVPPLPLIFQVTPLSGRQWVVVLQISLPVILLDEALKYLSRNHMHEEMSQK
Sequence of UniProt Q4L235 (Q4L235 whole entry, looked up): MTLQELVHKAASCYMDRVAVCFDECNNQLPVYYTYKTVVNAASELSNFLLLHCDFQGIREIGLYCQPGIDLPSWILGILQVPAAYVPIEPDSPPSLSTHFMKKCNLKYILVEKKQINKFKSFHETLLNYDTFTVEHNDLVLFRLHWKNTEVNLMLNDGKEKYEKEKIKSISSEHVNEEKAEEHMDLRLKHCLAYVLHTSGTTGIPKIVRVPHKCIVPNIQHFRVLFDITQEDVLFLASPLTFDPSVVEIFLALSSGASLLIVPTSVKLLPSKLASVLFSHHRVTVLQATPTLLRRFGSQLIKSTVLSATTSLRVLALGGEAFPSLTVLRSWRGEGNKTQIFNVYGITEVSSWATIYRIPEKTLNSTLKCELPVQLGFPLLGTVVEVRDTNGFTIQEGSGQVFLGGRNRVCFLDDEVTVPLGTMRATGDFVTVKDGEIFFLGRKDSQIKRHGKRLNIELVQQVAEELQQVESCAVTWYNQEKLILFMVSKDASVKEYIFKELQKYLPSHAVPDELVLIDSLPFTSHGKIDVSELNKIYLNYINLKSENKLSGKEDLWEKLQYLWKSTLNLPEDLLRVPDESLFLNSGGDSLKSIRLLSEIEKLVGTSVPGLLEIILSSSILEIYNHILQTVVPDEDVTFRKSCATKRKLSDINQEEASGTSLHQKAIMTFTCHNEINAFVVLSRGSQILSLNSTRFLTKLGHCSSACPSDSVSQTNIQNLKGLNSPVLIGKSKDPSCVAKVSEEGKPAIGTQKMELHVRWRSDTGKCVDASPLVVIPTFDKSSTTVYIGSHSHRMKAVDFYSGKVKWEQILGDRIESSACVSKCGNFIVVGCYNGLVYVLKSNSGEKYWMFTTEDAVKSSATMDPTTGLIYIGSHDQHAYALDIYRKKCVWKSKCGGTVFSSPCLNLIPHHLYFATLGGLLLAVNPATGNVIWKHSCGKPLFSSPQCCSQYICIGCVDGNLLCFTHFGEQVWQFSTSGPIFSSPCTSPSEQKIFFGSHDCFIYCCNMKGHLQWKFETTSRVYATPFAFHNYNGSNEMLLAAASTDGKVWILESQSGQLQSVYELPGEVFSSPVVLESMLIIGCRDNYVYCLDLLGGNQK
Sequence of UniProt P18085 (P18085 whole entry, looked up): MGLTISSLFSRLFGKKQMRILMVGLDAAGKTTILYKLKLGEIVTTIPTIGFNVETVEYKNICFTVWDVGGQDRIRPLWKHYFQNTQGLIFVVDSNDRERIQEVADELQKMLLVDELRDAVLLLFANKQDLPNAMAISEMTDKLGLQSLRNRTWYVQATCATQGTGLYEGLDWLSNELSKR
Sequence of UniProt P18846 (P18846 whole entry, looked up): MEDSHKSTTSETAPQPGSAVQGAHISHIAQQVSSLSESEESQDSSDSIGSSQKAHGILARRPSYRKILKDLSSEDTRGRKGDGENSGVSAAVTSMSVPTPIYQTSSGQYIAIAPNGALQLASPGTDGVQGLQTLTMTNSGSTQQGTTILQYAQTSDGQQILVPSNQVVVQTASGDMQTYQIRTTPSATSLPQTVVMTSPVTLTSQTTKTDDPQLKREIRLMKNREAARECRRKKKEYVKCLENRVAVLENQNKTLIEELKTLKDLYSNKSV

With ALG3 (UniProt Q92685), the log2 fold change was -0.061 in assay [1]; 0.019 in assay [2]; 0.072 in assay [3]; 0.054 in assay [4]; -0.026 in assay [5].
The matching figures for BLOC1S3 (UniProt Q6QNY0): -0.048, 0.084, 0.088, -0.113 and -0.06.
The like results for AKT2 (UniProt P31751) were, in that order, -0.124, 0.055, 0.061, 0.009 and -0.028.
Consider APOH (UniProt P02749), for which the log2 fold change is -0.265 in assay [1]; -0.106 in assay [2]; 0.073 in assay [3]; -0.051 in assay [4]; 0.199 in assay [5].
As to ACADM isoform 2 (UniProt P11310), the log2 fold change in assay [1] was 0.007; in assay [2] it was 0.024; in assay [3], -0.015; in assay [4], -0.016; in assay [5] it was -0.031.
The like results for BRD8 isoform 2 (UniProt Q9H0E9) were, in that order, 0.035, -0.091, 0.167, 0.046 and 0.038.
The like results for ARF4 (UniProt P18085) were, in that order, 0, 0.045, 0.053, -0.082 and -0.015.
The like results for ARFRP1 (UniProt Q13795) were, in that order, 0, -0.066, -0.03, -0.021 and 0.029.
In the case of ACSL3 (UniProt O95573), the log2 fold change in assay [1] is -0.05; in assay [2], 0.068; in assay [3], 0.028; in assay [4], -0.014; in assay [5] it was -0.036.
The like results for ATP2A3 isoform 2 (UniProt Q93084) were, in that order, -0.01, 0.035, 0.036, -0.002 and 0.01.
The matching figures for BECN1 (UniProt Q14457): -0.071, 0.061, -0.017, 0.021 and 0.05.
The like results for AARS2 (UniProt Q5JTZ9) were, in that order, -0.047, 0.081, 0.044, 0.005 and -0.016.
As for ATRN (UniProt O75882), the log2 fold change in assay [1] was -0.011; in assay [2], -0.031; in assay [3], 0.027; in assay [4], -0.055; in assay [5], 0.006.
The matching figures for ALDH9A1 (UniProt P49189): 0.059, -0.193, 0.03, 0.098 and 0.156.
Regarding ATF7 isoform 6 (UniProt P17544), the log2 fold change is -0.097 in assay [1]; 0 in assay [2]; -0.187 in assay [3]; 0.184 in assay [4]; -0.034 in assay [5].
AIP (UniProt O00170): the log2 fold change was -0.031 in assay [1]; 0.078 in assay [2]; 0.042 in assay [3]; -0.004 in assay [4]; -0.018 in assay [5].
For ALG11 (UniProt Q2TAA5), the log2 fold change in assay [1] is 0.001; in assay [2] it was 0.085; in assay [3], 0.144; in assay [4], -0.051; in assay [5] it was -0.021.
The like results for ATAD3B (UniProt Q5T9A4) were, in that order, -0.02, -0.023, -0.055, 0.123 and 0.025.
On to ANK2 (UniProt Q01484), for which the log2 fold change in assay [1] was -0.019; in assay [2], 0.058; in assay [3] it was 0.071; in assay [4], 0.159; in assay [5], 0.02.
The matching figures for ABCC5 (UniProt O15440): -0.034, 0.082, -0.02, -0.001 and -0.025.
The matching figures for AKT1 (UniProt P31749): -0.068, 0.018, 0.034, 0.042 and -0.072.
The like results for AASDH (UniProt Q4L235) were, in that order, 0.047, 0.054, -0.25, -0.05 and 0.037.
For the target APH1A (UniProt Q96BI3), the log2 fold change in assay [1] is -0.015; in assay [2], 0.009; in assay [3], -0.21; in assay [4] it was -0.08; in assay [5], -0.153.
The matching figures for ATF1 (UniProt P18846): -0.054, 0.11, -0.001, -0.014 and -0.391 (active).
